The whole screen tested about 5,500 compounds, of which about 2,000 (36%) were called active. About 18% were inconclusive and are not listed. Rule as the data show it: active = normalized growth mostly below about 0.91 (no sharp cut-off); inconclusive = no clear call, values can overlap the other calls; inactive = mostly above about 0.92. The list shows a part of the results.
Assay: chemical genetic growth profiling, strain panel (AID 1159580);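 also: tested at 20 µM; growth read once vehicle control cultures reached saturation at 30 °C; 1 = growth at the plate median or of vehicle wells; lower values mean less growth of the strain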
Details: S. cerevisiae deletion strains, growth OD

Measured: normalized growth

COc1ccc2c(c1)c(CC(=O)O)c(C)n2C(=O)c1ccccc1
inactive: locus YAL040C, strain CLN3, active compounds read low 1.03 | locus YDR150W, strain NUM1, active compounds read low 0.99 | locus YDR363W, strain ESC2, active compounds read low 1.04 | locus YER002W, strain NOP16, active compounds read low 1 | locus YGR078C, strain PAC10, active compounds read low 1.03 | locus YGR229C, strain SMI1, active compounds read low 1.02 | locus YNL153C, strain GIM3, active compounds read low 0.986 | locus YNL175C, strain NOP13, active compounds read low 1.02 | locus YNL197C, strain WHI3, active compounds read low 1.01 | locus YNL224C, strain SQS1, active compounds read low 1.02 | locus YOR083W, strain WHI5 (second series), active compounds read low 1.03 | locus YPL055C, strain LGE1, active compounds read low 1 | locus YPL241C, strain CIN2, active compounds read low 0.998

— PubChem BioAssay AID1159580 (chemical genetic matrix, 2015)
